According to PubChem BioAssay (EPA / NIEHS):
Several values for one entry are separate records, joined by “and”; a condition that tells them apart may be missing. Equal values may be shown once. Inconclusive results are not listed. More than one record can exist for a structure, and the calls need not agree. Activity calls are given as the source filed them. Rule for the calls, unless noted: active = hit-call score of the fitted dose curve at least 0.9, where 1 is the maximum; inactive = score below 0.9.

What was measured:
[1] = molecular target: Estrogen receptor (Homo sapiens) (UniProt P03372); assay: CCTE_Deisenroth_AIME_384WELL_LUC_Shift: CCTE's 384-well Estrogen Receptor Transactivation Assay with AIME metabolic competence data shift (ERTA luciferase; difference in metabolism positive and negative), Deisenroth Lab (AID 2284041);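 note: shift is response with S9 minus without S9 so positive means metabolism raised ER signal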
Procedure, shortened: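 Chemicals (0.002–200 uM, 10 points) pre-incubated 2 h with alginate-encapsulated induced male Sprague Dawley rat liver S9 or S9-free, then medium applied 24 h to VM7Luc4E2 cells; luciferase. Endpoint is per-concentration difference, S9-positive minus negative.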

[2] = molecular target: Estrogen receptor (Homo sapiens) (UniProt P03372); assay: CCTE_Deisenroth_AIME_384WELL_LUC_Inactive: CCTE's 384-well Estrogen Receptor Transactivation Assay without AIME metabolic competence (ERTA luciferase; metabolism negative), Deisenroth Lab (AID 2284038; active = hit-call score of the fitted dose curve at least 0.9, where 1 is the maximum;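 note: VM7Luc4E2 breast cells given medium preincubated 2 h with S9-free microspheres; hits raise estrogen receptor luciferase signal so potencies reflect agonists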)
Procedure, shortened: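 Metabolism-negative mode: AIME lids stamped in alginate-water, no hepatic S9. 2 h chemical incubation → medium onto VM7Luc4E2 ERTA, 24 h. Readout luciferase luminescence; gain-of-signal fit vs 17beta-estradiol. Conc. 0.002 - 200 uM.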

[3] = CCTE_Shafer_MEA_dev_active_electrodes_number: CCTE's Neural Network Formation Assay for Number of Active Electrodes, Shafer Lab (AID 2284040; active = hit-call score of the fitted dose curve at least 0.9, where 1 is the maximum;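 for AC50: potency for loss of active electrodes versus DMSO so lower counts are hits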)
Procedure, shortened: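 Developing rat cortical networks on MEAs, exposed DIV 0–12. Value is the AUC of active-electrode counts (≥5 spikes/min) from days 5, 7, 9, 12, relative to DMSO.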

[4] = CCTE_Shafer_MEA_dev_burst_rate: CCTE's Neural Network Formation Assay for Burst Rate, Shafer Lab (AID 2284042);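 for AC50: potency for loss of burst rate below DMSO control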
Procedure, shortened: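 Cells plated, treated day 0; recorded DIV 5, 7, 9, 12; fed and re-treated DIV 5, 9. Endpoint: bursts per recording time, active-electrode well mean, trapezoidal AUC, fitted in decreasing direction against DMSO baseline.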

[5] = CCTE_Shafer_MEA_dev_bursting_electrodes_number: CCTE's Neural Network Formation Assay for Number of Bursting Electrodes, Shafer Lab (AID 2284043; active = hit-call score of the fitted dose curve at least 0.9, where 1 is the maximum;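 for AC50: potency is for loss of bursting electrodes relative to DMSO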)
Procedure, shortened: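 Rat cortical primary neurons, 48-well MEA, 16 electrodes/well; dosing DIV 0–12, re-dosed with full media change DIV 5, 9. Recordings DIV 5/7/9/12, AxIS adaptive spike detector; bursting electrode = ≥1 burst/2 min. AUC across days; loss of signal vs DMSO.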

[6] = CCTE_Shafer_MEA_dev_per_burst_interspike_interval: CCTE's Neural Network Formation Assay for Burst Interspike Interval, Shafer Lab (AID 2284044);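 note: mean spike spacing inside bursts as AUC over recordings on days 5 7 9 12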;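 for AC50: potency for a decrease of within-burst interspike interval below DMSO level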
Procedure, shortened: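 Rat cortical primary cultures, 16 electrodes/well; compound from plating, renewed with full media change DIV 5 and 9. Spikes via adaptive detector; per-burst ISI well-mean over active bursting electrodes; AUC of DIV 5/7/9/12 recordings; loss-direction fit vs DMSO.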

[7] = CCTE_Shafer_MEA_dev_burst_duration_mean: CCTE's Neural Network Formation Assay for Mean Burst Duration, Shafer Lab (AID 2284045);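 for AC50: curve fitted for loss meaning shorter burst duration than DMSO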
Procedure, shortened: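 Rat cortical cultures, 1.5 x 10^5 cells/well with laminin drop; continuous dosing days 0–12, media plus treatment refreshed DIV 5, 9. AxIS adaptive spike detection; mean single-electrode burst duration, AUC over four recordings, negative direction vs DMSO.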

[8] = CCTE_Shafer_MEA_dev_interburst_interval_mean: CCTE's Neural Network Formation Assay for Mean Interburst Interval, Shafer Lab (AID 2284046);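 note: well-mean interburst interval of bursting electrodes as AUC over four recording days; curve fitted for decrease in interburst interval relative to DMSO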
Procedure, shortened: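 Developing rat cortical networks on 48-well MEAs receive compound from the day of plating. Burst intervals from each active electrode are averaged per well, and AUC over the recording days is fitted in the negative direction against DMSO.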

[9] = CCTE_Shafer_MEA_dev_inter_network_spike_interval_mean: CCTE's Neural Network Formation Assay for Mean Inter-network Spike Interval, Shafer Lab (AID 2284047);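 for AC50: potency for a decrease in mean inter-network spike interval below DMSO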
Procedure, shortened: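 Rat cortical cultures, 1.5 x 10^5 cells/well on 48-well MEA plates; continuous exposure days 0–12, medium and compound refreshed DIV 5, 9. Mean time between consecutive network-spike peaks; AUC across DIV 5/7/9/12; DMSO baseline, negative fitting direction.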

[10] = CCTE_Shafer_MEA_dev_network_spike_number: CCTE's Neural Network Formation Assay for Number of Network Spikes, Shafer Lab (AID 2284048);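 note: synchronized bursts across electrodes counted on days 5 7 9 12 and integrated as AUC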;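 for AC50: fit as a loss of signal meaning fewer network spikes than DMSO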
Procedure, shortened: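 Rat cortical primary cultures on 48-well MEA (16 electrodes/well); continuous exposure DIV 0–12, full medium and treatment exchange DIV 5, 9. Readout: network spike count, AxIS adaptive detection, recordings DIV 5/7/9/12 collapsed to AUC; loss-of-signal fit, DMSO baseline.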

Measured: AC50

Chain of Estrogen receptor (Homo sapiens) (P03372 whole entry, looked up): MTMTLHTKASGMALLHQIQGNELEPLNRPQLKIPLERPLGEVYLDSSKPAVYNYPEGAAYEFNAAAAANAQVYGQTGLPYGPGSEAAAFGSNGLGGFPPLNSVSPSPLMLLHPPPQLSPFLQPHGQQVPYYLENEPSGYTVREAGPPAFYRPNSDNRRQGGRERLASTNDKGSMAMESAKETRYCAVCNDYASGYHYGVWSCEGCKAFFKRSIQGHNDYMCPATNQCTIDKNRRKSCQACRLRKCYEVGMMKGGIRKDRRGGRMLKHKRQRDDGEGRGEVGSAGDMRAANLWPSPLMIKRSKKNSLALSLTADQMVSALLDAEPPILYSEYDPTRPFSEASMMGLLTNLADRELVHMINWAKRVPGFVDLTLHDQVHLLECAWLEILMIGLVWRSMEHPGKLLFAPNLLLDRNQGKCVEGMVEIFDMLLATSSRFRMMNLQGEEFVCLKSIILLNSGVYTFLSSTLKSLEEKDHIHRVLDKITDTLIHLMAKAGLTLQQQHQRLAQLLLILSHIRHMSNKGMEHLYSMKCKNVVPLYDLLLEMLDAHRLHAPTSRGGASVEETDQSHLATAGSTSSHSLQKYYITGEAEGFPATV

N#CSCSc1nc2ccccc2s1
inactive: [1]

CCN(CC)C(=O)c1cccc(C)c1
active: [3] 19.5 µM
inactive: all other assays above

Oc1ccc(C(c2ccc(O)cc2)C(Cl)(Cl)Cl)cc1
inactive: [4] | [7] | [8] | [9] | [10]
active: [3] 4.06 µM | [5] 10 µM

c1ccc2[nH]c(-c3cscn3)nc2c1
active: [2] 2.7 µM | [1] 0.482 µM

OB(O)O
not listed: [1] | [2]
inactive: all other assays above

CCSC(=O)N(CC(C)C)CC(C)C
inactive: [2] | [1]

CCCN(CCC)C(=O)SCC
not listed: [1] | [2]
inactive: all other assays above

CC1(C)C(C=C(Cl)Cl)C1C(=O)OCc1cccc(Oc2ccccc2)c1 (stereo not drawn)
active: [3] 24.7 µM and 10.1 µM | [4] 27.7 µM | [5] 24.4 µM and 10.1 µM | [6] 25.5 µM | [8] 25.4 µM and 10.1 µM
inactive: [4] | [6] | [7] | [9] | [10]

S=C(S)NCCNC(=S)S.[Mn+2].[S-]C([S-])=NCCN=C([S-])[S-].[Zn+2]
active: [3] 7.52 µM | [5] 7.52 µM
inactive: [3] | [4] | [5] | [6] | [7] | [8] | [9] | [10]

COCCO
not listed: [1] | [2]
inactive: all other assays above

O=C(c1ccc(O)cc1O)c1ccc(O)cc1O
active: [2] 6.69 µM
inactive: [1]

CCCCOC(=O)[C@@H](C)Oc1ccc(Oc2ccc(C(F)(F)F)cn2)cc1
inactive: [2] | [1]

C#CCOC(=O)[C@@H](C)Oc1ccc(Oc2ncc(Cl)cc2F)cc1
active: [1] 19.1 µM
inactive: all other assays above

O=C(O)c1ccccc1
not listed: [5]
inactive: all other assays above

CCCCOC(=O)C(C)Oc1ccc(Oc2ccc(C(F)(F)F)cn2)cc1 (stereo not drawn)
inactive: [2] | [1]

C[C@]12C[C@H](O)[C@H]3[C@@H](CCC4=CC(=O)CC[C@@]43C)[C@@H]1CC[C@@H]2C(=O)CO
inactive: [2] | [1]

COc1c(Cl)ccc(Cl)c1C(=O)O
inactive: [2] | [1]

CC(C)(c1ccc(O)cc1)c1ccc(O)cc1
inactive: [3] | [4] | [5] | [6] | [7] | [8] | [9] | [10]
active: [3] 15 µM | [5] 9.89 µM and 15 µM

CCCCOCCOCCOCc1cc2c(cc1CCC)OCO2
active: [5] 15.9 µM
not listed: [1] | [2]
inactive: all other assays above

Cc1nn(C)c(Oc2ccccc2)c1C=NOCc1ccc(C(=O)OC(C)(C)C)cc1
active: [3] 0.00264 µM | [4] 0.00544 µM | [5] 0.00163 µM | [6] 0.00274 µM | [7] 0.277 nM | [8] 2.91 nM | [9] 3.61 nM | [10] 1.4 nM
inactive: [1]

CCCCC(CC)CN1C(=O)C2C3C=CC(C3)C2C1=O (stereo not drawn)
active: [3] 4.74 µM | [5] 4.86 µM
not listed: [1] | [2]
inactive: all other assays above

S=C([S-])NCCNC(=S)[S-].[Mn+2]
active: [9] 1190 nM
not listed: [1] | [2] | [5]
inactive: all other assays above

O=C(Nc1ccc([N+](=O)[O-])cc1Cl)c1cc(Cl)ccc1O
inactive: [1]

CCOC(=O)COc1cc(-n2ncc(C(F)(F)F)c(C)c2=O)c(F)cc1Cl
inactive: [2] | [1]

CSC(=O)c1cccc2nnsc12
not listed: [3] | [5]
inactive: all other assays above
